Experimental findings from PubChem BioAssay AID493012 (Sanford-Burnham Center for Chemical Genomics, 2011) are described below.

The structures appear in SMILES notation. Screen size: about 330,000 compounds; about 930 (0.28%) were called active. This is one part of a sample in which actives are shown more often than they occur. Unmarked numbers belong to inactive results.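 How the source made its calls: active means inhibition of at least 40% at 20 µM, with no more than 30% in the related APOBEC3A deaminase screen; inactive means the rest.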

The experiment deals with DNA dC->dU-editing enzyme APOBEC-3G (Homo sapiens) (UniProt Q9HC16). The experiment in a line: APOBEC3G DNA deaminase inhibitors, primary screen, biochemical, fluorescence, single-stranded DNA substrate, uHTS (AID 493012).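 Further: plate controls were DMSO wells with A3G for no effect and wells lacking A3G enzyme for full effect.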 To be noted: recombinant A3G, ssDNA deamination FAM/TAMRA fluorescence; at 20 µM; hits give high values.
DNA dC->dU-editing enzyme APOBEC-3G (Homo sapiens), sequence (Q9HC16 whole entry, looked up): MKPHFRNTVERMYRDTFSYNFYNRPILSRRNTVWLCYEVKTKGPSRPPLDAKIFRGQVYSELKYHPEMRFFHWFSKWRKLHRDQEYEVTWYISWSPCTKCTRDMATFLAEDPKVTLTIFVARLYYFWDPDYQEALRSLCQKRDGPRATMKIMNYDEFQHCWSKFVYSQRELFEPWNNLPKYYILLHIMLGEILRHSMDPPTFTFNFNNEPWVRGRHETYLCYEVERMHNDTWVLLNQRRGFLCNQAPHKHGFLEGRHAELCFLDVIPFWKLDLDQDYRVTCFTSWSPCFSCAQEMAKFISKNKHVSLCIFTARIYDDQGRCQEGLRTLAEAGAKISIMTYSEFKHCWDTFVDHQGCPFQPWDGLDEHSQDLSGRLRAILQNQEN
As a reminder, the inhibition is the relative decrease from the control value, in per cent. For the compound `CCc1cccc(NC(=O)C2CCCN(S(=O)(=O)c3ccc4[nH]c(=O)ccc4c3)C2)c1` (configuration not stated), the inhibition was -3.15%. Regarding `CC1(C)C[C@H]2C3=CCC4[C@@]5(C)CC[C@H](O)[C@](C)(CO)C5CC[C@@]4(C)[C@]3(C)C[C@@H](O)[C@@]2(CO)[C@@H](O)[C@@H]1O` (some centres not stated), the inhibition was -1.86%. The result for `COc1ccc(C2CC(c3ccccc3)=NN2C(=O)COC(=O)COc2ccccc2)cc1` (configuration not stated) reads -5.97%. As for `CC(C)(C)n1nnnc1C(c1ccc2ncccc2c1)N1CCSCC1` (configuration not stated), the inhibition is 1.72%. As to `O=C(C1CC(=O)N(C2CCCCC2)C1)N1CCN(c2ccccc2)CC1` (configuration not stated), the inhibition is -5.67%.

`S=c1[nH]nc(Nc2ccccc2)s1`: the inhibition is 42.7% (active). As to `N=c1c2c3c(sc2ncn1CCCN1CCOCC1)CCCCC3`, the inhibition was 2.15%. Take `Cc1ccc(N2C(=O)CC(Sc3ncn[nH]3)C2=O)cc1` (configuration not stated): the inhibition was 28%.

Regarding `CCOC(=O)C(NC(C)=O)C(=O)Nc1ccc(OC)cc1` (configuration not stated), the inhibition is -5.93%. On to `CCOC(=O)C1=C(N)N2C(=O)C(C)SC2=C(C(=O)OCC)C1c1cc(OC)c(OC)c(OC)c1` (configuration not stated), for which the inhibition was -2.88%. For the compound `CCC(=O)Nc1ccccc1C(=O)N1CCN(Cc2ccccc2)CC1`, the inhibition is -6.48%. For the compound `COc1ccc(CCNC(=O)CS(=O)(=O)Cc2nc(-c3ccc(C)cc3)oc2C)cc1OC`, the inhibition is -6.41%. The result for `CCOc1cc(C(=S)N2CCOCC2)ccc1O` reads 51.9% (active); that for `COC(=O)c1cccc(NC(=O)c2cccc(N3C(=O)CCC3=O)c2)c1`, -9.31%; that for `COc1ccc2c(c1)C(=O)Nc1cc(Cl)ccc1N2`, -7.65%.

As to `O=C(Cn1cnc2cc([N+](=O)[O-])ccc2c1=O)NC(=O)NCc1ccccc1`, the inhibition was -6%.

Take `COc1ccc(Cn2c(=O)sc3ccccc32)cc1OC`: the inhibition is -9.67%. For `COc1ccc2[nH]c(=S)cc(C)c2c1`, the inhibition is 45.8% (active). The result for `O=C(NCC1CCCCC1)c1cc(S(=O)(=O)N2CCCCC2)ccc1N1CCOCC1` reads -1.87%; that for `COc1ccc(OCc2n[nH]c(=S)n2N)cc1`, 59.6% (active); that for `COc1ccccc1OCC(=O)Nc1c2c(nn1-c1ccc(F)cc1)CS(=O)(=O)C2`, -3.56%.

Turning to `O=C(Cc1ccc(Br)cc1)NCCc1ccccc1`, the inhibition is -5.45%.

As for `Cc1cc(C)c2c(-c3ccc(F)cc3)c(C#N)c(=O)n(C)c2n1`, the inhibition is 53.9% (active).

On to `Cc1ccc(S(=O)(=O)CC(=O)Nc2sc(C)c(C)c2C(N)=O)cc1`, for which the inhibition was 19.4%.

For the compound `COc1ccc(N2C(=O)CC(Sc3n[nH]c(-c4ccc(C)cc4)n3)C2=O)cc1` (configuration not stated), the inhibition is 41.5% (active). For the compound `Cc1ccc(-n2c(N)c(C(=O)N3CCOCC3)sc2=S)c(C)c1`, the inhibition is 10.5%. Regarding `CC(C)CCNC(=O)C1CCC(CNc2c(N3CCC(C)CC3)c(=O)c2=O)CC1` (configuration not stated), the inhibition was -1.82%. Take `COc1cc(C(=S)N2CCOCC2)ccc1O`: the inhibition is -1.79%.

On to `COc1ccc(C(=O)CC(=O)C(=O)Nc2cc([N+](=O)[O-])ccc2OC)cc1`, for which the inhibition is -6.63%. As to `O=C(CN1CCCCC1)Nc1ccccc1C(=O)NC1CC1`, the inhibition was -5.07%.

On to `Cc1sc(NC(=O)c2ccc3ncsc3c2)c(C(N)=O)c1C`, for which the inhibition was -14.1%. As to `CC(C(=O)O)n1cnc2sc3c(c2c1=O)CCCC3` (configuration not stated), the inhibition is -3.08%. As for `O=C(NCC(=O)N1CCCC(C(F)(F)F)C1)c1ccccc1F` (configuration not stated), the inhibition is -2.23%. For `Cc1ccc([N+](=O)[O-])c(OCCCNCC(C)O)c1` (configuration not stated), the inhibition was -8.53%. Regarding `CCOC(=O)c1cnc(Nc2nc3ccccc3o2)nc1CSC(=S)N1CCCCC1`, the inhibition was -3.98%.

Consider `Cc1cc(-c2n[nH]c(=S)n2/N=C/c2ccco2)n[nH]1`, for which the inhibition was 44.7% (active). Turning to `CCCN1C2CCCC1CC(NC(=O)NC13CC4CC(CC(C4)C1)C3)C2` (configuration not stated), the inhibition is -7.31%.
